Among the data in PubChem BioAssay (EPA / NIEHS) are outcome and AC50 values, retold here.

The source made the active and inactive calls. How the source made its calls: active means hit-call score of the fitted dose curve at least 0.9, where 1 is the maximum; inactive means score below 0.9.

Conditions in all cases: mRNA level, 48 h; actives raise or lower the signal
Read-out in assay [1]: Insulin Like Growth Factor 1 (IGF1), IGF1 (gene 3479)
Description: LTEA_HepaRG_IGF1: Life Technologies and Expression Analysis (LTEA) Assay for Insulin Like Growth Factor 1 (IGF1) using HepaRG (AID 2283506). An outline of the steps: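 Differentiated human HepaRG cells were dosed for 48 h in serum-free induction medium with 0.5% DMSO, eight half-log concentrations up to 100 uM, in duplicate. IGF1 mRNA was quantified by qRT-PCR normalized to ACTB, GAPDH, POLR2A; bidirectional fitting versus DMSO.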

Read-out in assay [2]: Intercellular Adhesion Molecule 1 (ICAM1), ICAM1 (gene 3383)
Description: LTEA_HepaRG_ICAM1: Life Technologies and Expression Analysis (LTEA) Assay for Intercellular Adhesion Molecule 1 (ICAM1) using HepaRG (AID 2283507). The method in brief: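 Using the human liver line HepaRG, compounds are tested in duplicate over 48 h at concentrations up to 100 uM. Expression is determined by TaqMan qRT-PCR, normalized to endogenous controls, and analysed relative to 0.5% DMSO vehicle.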

Read-out in assay [3]: Insulin-like growth factor-binding protein 1 (IGFBP1), IGFBP1 (gene 3484)
The assay is described as follows: LTEA_HepaRG_IGFBP1: Life Technologies and Expression Analysis (LTEA) Assay for Insulin-like growth factor-binding protein 1 (IGFBP1) using HepaRG (AID 2283508). The method in brief:
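HepaRG, 48 h, 8 conc. (max 100 uM, half-log), duplicates, 0.5% DMSO. Readout: TaqMan qRT-PCR, ACTB/GAPDH/POLR2A normalisation. Fit: bidirectional vs DMSO.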

Read-out in assay [4]: Interleukin 6 (IL6), IL6 (gene 3569)
The assay is described as follows: LTEA_HepaRG_IL6: Life Technologies and Expression Analysis (LTEA) Assay for Interleukin 6 (IL6) using HepaRG (AID 2283509). An outline of the steps: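 Differentiated human HepaRG cells, plated 48 h then switched to serum-free induction medium, were exposed in duplicate for 48 h to eight half-log concentrations up to 100 uM in 0.5% DMSO. IL6 mRNA measured by qRT-PCR, normalized to ACTB/GAPDH/POLR2A.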

Read-out in assay [5]: Interleukin 6 Receptor (IL6R), IL6R (gene 3570)
The assay is described as follows: LTEA_HepaRG_IL6R: Life Technologies and Expression Analysis (LTEA) Assay for Interleukin 6 Receptor (IL6R) using HepaRG (AID 2283510). An outline of the steps: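 Differentiated human HepaRG cells, plated 48 h then switched to serum-free induction medium, were dosed in duplicate for 48 h at eight half-log concentrations up to 100 uM in 0.5% DMSO. IL6R mRNA quantified by qRT-PCR, normalized to ACTB/GAPDH/POLR2A; bidirectional fit versus DMSO.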

Read-out in assay [6]: Potassium channel subfamily K member 1 (KCNK1), KCNK1 (gene 3775)
The assay is described as follows: LTEA_HepaRG_KCNK1: Life Technologies and Expression Analysis (LTEA) Assay for Potassium channel subfamily K member 1 (KCNK1) using HepaRG (AID 2283511). The method in brief: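 Differentiated human HepaRG cells in serum-free induction medium were exposed in duplicate for 48 h to 8 half-log concentrations up to 100 uM in 0.5% DMSO. KCNK1 mRNA was measured by TaqMan qRT-PCR, normalized to ACTB, GAPDH and POLR2A, and fitted bidirectionally versus DMSO.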

Read-out in assay [7]: Keratin 19 (KRT19), KRT19 (gene 3880)
The assay is described as follows: LTEA_HepaRG_KRT19: Life Technologies and Expression Analysis (LTEA) Assay for Keratin 19 (KRT19) using HepaRG (AID 2283512). The method in brief: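 Readout is qRT-PCR of KRT19 mRNA, normalized to ACTB, GAPDH and POLR2A, from HepaRG cells treated 48 h with eight-point half-log dilutions topping at 100 uM. Activity in either direction is scored relative to 0.5% DMSO vehicle.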

Read-out in assay [8]: JUN Transcription Factor, JUN (gene 3725)
Description: LTEA_HepaRG_JUN: Life Technologies and Expression Analysis (LTEA) Assay for JUN Transcription Factor using HepaRG (AID 2283513). An outline of the steps: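 Differentiated HepaRG cells were exposed to chemicals for 48 h in serum-free induction medium, 8 concentrations from 100 uM in half-log steps, 0.5% DMSO vehicle, in duplicate. JUN mRNA was quantified by TaqMan qRT-PCR, normalized to ACTB, GAPDH, POLR2A.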

Read-out in assay [9]: Lipase C (LIPC), LIPC (gene 3990)
Description: LTEA_HepaRG_LIPC: Life Technologies and Expression Analysis (LTEA) Assay for Lipase C (LIPC) using HepaRG (AID 2283514). An outline of the steps:
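Differentiated human HepaRG cells in serum-free induction medium were exposed in duplicate for 48 h to eight concentrations (top 100 uM, half-log steps, 0.5% DMSO). LIPC mRNA was quantified by TaqMan qRT-PCR, normalized to ACTB, GAPDH and POLR2A, with bidirectional fitting versus DMSO.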

Read-out in assay [10]: Lipoprotein lipase (LPL), LPL (gene 4023)
The assay is described as follows: LTEA_HepaRG_LPL: Life Technologies and Expression Analysis (LTEA) Assay for Lipoprotein lipase (LPL) using HepaRG (AID 2283515). An outline of the steps:
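Differentiated human HepaRG cells in serum-free induction medium were exposed in duplicate for 48 h to eight half-log concentrations (top 100 uM) in 0.5% DMSO. LPL mRNA was quantified by TaqMan qRT-PCR, normalized to ACTB, GAPDH and POLR2A.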

Read-out in assay [11]: MicroRNA 122 (MIR122), gene 406906
The assay is described as follows: LTEA_HepaRG_MIR122: Life Technologies and Expression Analysis (LTEA) Assay for MicroRNA 122 (MIR122) using HepaRG (AID 2283516). Further: the transcript read is the microRNA miR-122. An outline of the steps: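 Differentiated human HepaRG cells were exposed 48 h in serum-free induction medium to eight half-log concentrations (top 100 uM, 0.5% DMSO). Transcript level was measured by TaqMan qRT-PCR, normalized to ACTB, GAPDH and POLR2A, and fitted bidirectionally versus DMSO.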

Read-out in assay [12]: matrix metalloproteinase-10 (MMP10), MMP10 (gene 4319)
The assay is described as follows: LTEA_HepaRG_MMP10: Life Technologies and Expression Analysis (LTEA) Assay for matrix metalloproteinase-10 (MMP10) using HepaRG (AID 2283517). An outline of the steps:
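HepaRG, collagen I, ~100,000 cells/well; serum-free induction medium; 48 h exposure, duplicate, 8-pt half-log to 100 uM, 0.5% DMSO. Readout: TaqMan qRT-PCR, normalized to ACTB/GAPDH/POLR2A; bidirectional fit vs DMSO.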

Read-out in the next assay: MYC, MYC (gene 4609)
Description: LTEA_HepaRG_MYC: Life Technologies and Expression Analysis (LTEA) Assay for MYC using HepaRG (AID 2283518). An outline of the steps:
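Expression changes were scored by TaqMan qRT-PCR with ACTB, GAPDH and POLR2A normalization. Cultures in serum-free induction medium received duplicate 8-point concentration series, highest 100 uM, for 48 h; DMSO (0.5%) served as baseline.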

Read-out in assay [13]: matrix metalloproteinase-3 (MMP3), MMP3 (gene 4314)
The assay is described as follows: LTEA_HepaRG_MMP3: Life Technologies and Expression Analysis (LTEA) Assay for matrix metalloproteinase-3 (MMP3) using HepaRG (AID 2283519). An outline of the steps: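 Differentiated human HepaRG cells, plated 48 h on collagen I, were exposed in duplicate for 48 h in serum-free induction medium to eight half-log concentrations up to 100 uM in 0.5% DMSO. MMP3 mRNA was quantified by TaqMan qRT-PCR, normalised to ACTB, GAPDH and POLR2A.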

Read-out in assay [14]: Paternally Expressed 10 (PEG10), PEG10 (gene 23089)
The assay is described as follows: LTEA_HepaRG_PEG10: Life Technologies and Expression Analysis (LTEA) Assay for Paternally Expressed 10 (PEG10) using HepaRG (AID 2283520). The method in brief:
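Differentiated HepaRG cells, plated 48 h then switched to serum-free induction medium, were exposed in duplicate for 48 h to eight half-log concentrations topping at 100 uM in 0.5% DMSO. PEG10 mRNA was quantified by TaqMan qRT-PCR, normalised to ACTB, GAPDH and POLR2A.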

Read-out in assay [15]: Nuclear factor NF-kappa-B p105 subunit (Homo sapiens) (UniProt P19838)
The assay is described as follows: LTEA_HepaRG_NFKB1: Life Technologies and Expression Analysis (LTEA) Assay for Nuclear Factor Kappa B Subunit 1 (NFKB1) using HepaRG (AID 2283521).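 Further: TaqMan qRT-PCR transcript normalised to ACTB GAPDH and POLR2A housekeeping genes.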 The method in brief:
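HepaRG, 48 h exposure; 8-pt half-log series from 100 uM in 0.5% DMSO; duplicates. Readout: NFKB1 mRNA by qRT-PCR (Fluidigm arrays), housekeeping-normalized. Gain/loss fit vs DMSO baseline.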

Read-out in assay [16]: Protein phosphatase 2A (PPP2R4), PTPA (gene 5524)
The assay is described as follows: LTEA_HepaRG_PPP2R4: Life Technologies and Expression Analysis (LTEA) Assay for Protein phosphatase 2A (PPP2R4) using HepaRG (AID 2283522). The method in brief:
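Differentiated HepaRG cells in serum-free induction medium were exposed in duplicate for 48 h to eight concentrations, top 100 uM with half-log dilutions, in 0.5% DMSO. PPP2R4 mRNA was quantified by TaqMan qRT-PCR, normalized to ACTB, GAPDH and POLR2A.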

Read-out in assay [17]: Phosphatase and tensin (PTEN), PTEN (gene 5728)
Description: LTEA_HepaRG_PTEN: Life Technologies and Expression Analysis (LTEA) Assay for Phosphatase and tensin (PTEN) using HepaRG (AID 2283523). An outline of the steps:
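Differentiated human HepaRG cells, plated 48 h then switched to serum-free induction medium, were exposed in duplicate for 48 h to eight half-log concentrations up to 100 uM in 0.5% DMSO. PTEN mRNA measured by TaqMan qRT-PCR, normalized to ACTB/GAPDH/POLR2A, bidirectional fit versus DMSO.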

Read-out in assay [18]: solute carrier (SLC22A1), SLC22A1 (gene 6580)
The assay is described as follows: LTEA_HepaRG_SLC22A1: Life Technologies and Expression Analysis (LTEA) Assay for solute carrier (SLC22A1) using HepaRG (AID 2283524). The method in brief:
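Human HepaRG cells were plated 48 h, switched to serum-free induction medium, then exposed in duplicate for 48 h to 8-point half-log series from 100 uM in 0.5% DMSO. SLC22A1 mRNA measured by qRT-PCR, normalized to ACTB/GAPDH/POLR2A, fitted bidirectionally versus DMSO.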

Read-out in assay [19]: Pyruvate Dehydrogenase Kinase 4 (PDK4), PDK4 (gene 5166)
Description: LTEA_HepaRG_PDK4: Life Technologies and Expression Analysis (LTEA) Assay for Pyruvate Dehydrogenase Kinase 4 (PDK4) using HepaRG (AID 2283525). An outline of the steps:
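Differentiated human HepaRG cells, pre-cultured 48 h, were exposed in duplicate for 48 h in serum-free induction medium to eight half-log concentrations up to 100 uM in 0.5% DMSO. PDK4 mRNA was quantified by qRT-PCR, normalized to ACTB, GAPDH and POLR2A, bidirectional fitting versus DMSO.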

Nuclear factor NF-kappa-B p105 subunit (Homo sapiens), sequence (P19838 whole entry, looked up): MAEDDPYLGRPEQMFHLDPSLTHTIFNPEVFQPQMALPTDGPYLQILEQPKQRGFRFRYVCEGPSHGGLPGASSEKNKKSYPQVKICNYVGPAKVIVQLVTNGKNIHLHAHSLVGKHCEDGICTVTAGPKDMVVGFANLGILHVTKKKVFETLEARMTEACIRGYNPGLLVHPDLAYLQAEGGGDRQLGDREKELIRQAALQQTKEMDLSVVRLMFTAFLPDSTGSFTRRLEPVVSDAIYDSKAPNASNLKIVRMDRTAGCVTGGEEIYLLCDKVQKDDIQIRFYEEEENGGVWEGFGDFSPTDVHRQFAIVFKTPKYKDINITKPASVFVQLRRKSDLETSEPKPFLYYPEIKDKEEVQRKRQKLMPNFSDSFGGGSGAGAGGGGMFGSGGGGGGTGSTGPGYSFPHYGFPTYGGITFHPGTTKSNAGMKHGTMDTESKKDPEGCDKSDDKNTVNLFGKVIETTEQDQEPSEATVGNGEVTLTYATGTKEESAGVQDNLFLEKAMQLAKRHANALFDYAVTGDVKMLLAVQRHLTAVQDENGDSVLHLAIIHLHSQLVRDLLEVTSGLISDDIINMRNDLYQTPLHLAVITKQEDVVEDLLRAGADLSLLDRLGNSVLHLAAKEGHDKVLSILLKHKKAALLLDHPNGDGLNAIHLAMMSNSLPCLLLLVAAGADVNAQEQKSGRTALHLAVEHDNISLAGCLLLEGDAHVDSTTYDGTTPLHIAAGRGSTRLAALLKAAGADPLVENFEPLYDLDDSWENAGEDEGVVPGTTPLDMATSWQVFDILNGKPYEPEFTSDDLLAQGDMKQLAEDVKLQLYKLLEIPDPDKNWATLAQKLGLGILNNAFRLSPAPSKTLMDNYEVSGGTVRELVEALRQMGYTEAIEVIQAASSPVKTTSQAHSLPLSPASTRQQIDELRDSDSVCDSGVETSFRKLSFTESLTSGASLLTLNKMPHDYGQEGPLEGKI

Regarding `CCCCCCOCCO`, the outcome in assay [1], in [2], in assay [3], in assay [4], in assay [5] and in assay [6] was inactive. Also, the result in assay [7], in assay [8], in assay [9], in assay [10], in assay [11] and in assay [12] was inactive. Further, the outcome with MYC, MYC (gene 4609) is “inactive”; in assay [13], “inactive”; in assay [14] it was “inactive”; in assay [15], “inactive”; in assay [16] it was “inactive”; in [17], “inactive”. The result in assay [18] and in [19] was inactive.
As to `Nc1ccc2c(c1)C(=O)c1ccccc1C2=O`, the compound was called inactive in assay [1], in assay [2], in [4], in assay [5], in [6] and in [8]. The call in assay [12], in assay [13], in assay [15] and in assay [17] was inactive. The AC50 (usually the midpoint of the concentration-response curve, whichever way the signal moves) in assay [3] was 13.2 µM (active); in assay [7], 9.08 µM (active); in assay [9], 8.27 µM (active); in assay [10] it was 2.09 µM (active); in assay [11], 4.24 µM (active); with MYC, MYC (gene 4609), 12.3 µM (active). For the same compound, the AC50 in assay [14] was 15.5 µM (active); in assay [18] it was 7.06 µM (active); in assay [19] it was 13.2 µM (active).
Turning to `Cc1cccc(Nc2cc(Cl)nc(SCC(=O)O)n2)c1C`, the call in assay [1], in assay [2], in assay [3], in assay [4], in assay [5] and in assay [6] was inactive. Also, the outcome in assay [7], in assay [8], in assay [9], in [10], in [11] and in assay [12] was inactive. The outcome in the assay with MYC, MYC (gene 4609) is “inactive”; in [13] it was “inactive”; in assay [14] it was “inactive”; in assay [15] it was “inactive”; in [16], “inactive”; in assay [17], “inactive”. Further, the result in assay [18] was inactive.
